ANO1 block: inhibitors of mouse TMEM16A calcium-activated chloride channel; Q8BHY3; HEK293 TMEM16A/YFP iodide influx fluorescence, ionomycin; normalized B-score (activity score, 25-100; higher = stronger inhibition) at 10 µM; actives 1.2% (n = 310,000); AID 588511;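 active = ratio plate-corrected score three or more library SD toward inhibition, starting fluorescence score within five deviations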;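 note: score derived from kinetic fluorescence span divided by baseline fluorescence per well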
ANO1 activ: activates or potentiates the mouse TMEM16A chloride channel. HEK293 TMEM16A/YFP-H148Q/I152L, iodide quench fluorescence; active compounds read low. actives 0.3% (n = 340,000). Q8BHY3. B-score at 10 µM. AID 623877;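 active = fluorescence-ratio B-score plate-corrected deviation score at least 3 library SD below zero, with starting fluorescence score within 5 deviations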;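 note: channel opened by trigger with iodide after compound preincubation; score built on the fluorescence ratio of max minus min over baseline; more negative score means more quench and so TMEM16A activation or potentiation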
PREPL inhibitor: inhibitors of human prolyl oligopeptidase-like enzyme PREPL. Q4J6C6. recombinant PREPL, fluorescence polarization activity-based probe. inhibition, % at 5.96 µM. actives 0.68% (n = 320,000). AID 2751; in the data active = inhibition above about 43%
PP5 inh: inhibitors of human protein phosphatase 5 (PP5); inhibition, % at 6.7 µM; purified PP5c, OMFP substrate fluorescence; actives 0.18% (n = 320,000);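 active = inhibition above the campaign's mean inhibition across all tested compounds plus 3 SD, cut at about 9.5% in these data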
FID counter: fluorescent intercalator displacement, NS3 helicase counter-screen | DNA fluorescent intercalator displacement, fluorescence | inhibition, % at 7.9 µM | actives 0.17% (n = 290,000); in the data active = inhibition above about 37%;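 note: higher means more ethidium bromide displaced from hairpin DNA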
PP1 counter: counter-screen for PP5 inhibitors: inhibitors of human PP1-alpha; P62136; inhibition, % at 6.7 µM; AID 2235; purified PP1alpha, OMFP fluorescence; actives 0.9% (n = 320,000);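 active = inhibition above the mean inhibition of all tested compounds plus 3 SD, computed separately for each screening campaign, cut at about 15% in these data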
Target sequence (P62136 whole entry, looked up): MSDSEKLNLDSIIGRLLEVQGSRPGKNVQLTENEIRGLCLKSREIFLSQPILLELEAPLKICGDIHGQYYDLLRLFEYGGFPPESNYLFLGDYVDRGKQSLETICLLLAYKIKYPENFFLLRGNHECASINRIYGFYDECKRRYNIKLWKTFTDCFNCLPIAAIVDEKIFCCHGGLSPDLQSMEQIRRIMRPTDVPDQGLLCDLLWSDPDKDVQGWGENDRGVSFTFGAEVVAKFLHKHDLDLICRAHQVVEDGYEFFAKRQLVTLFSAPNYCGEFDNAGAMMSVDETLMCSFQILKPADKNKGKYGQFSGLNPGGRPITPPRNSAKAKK
PP1 confirm: confirmation of human PP1 phosphatase inhibitors | inhibition, % at 6.7 µM | purified PP1alpha, OMFP substrate fluorescence | shares compounds with PP1 counter | actives 52% (n = 1,900) | AID 2358;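 active = mean PP1 inhibition above a set limit taken from the earlier primary screen, cut at about 15% in these data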
PP5 inh counter: inhibits human PP5 phosphatase in PP1 counter-screen; actives 4% (n = 1,900); shares compounds with PP1 counter; inhibition, % at 6.7 µM; purified PP5c, OMFP fluorescence; AID 2360;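 active = mean PP5 inhibition over triplicate wells above about 9.5% taken from the earlier PP1 screen, limit read from the data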
Numbers stand for hits; - = inactive; . = no result given. Most compounds without a hit are left out; they make up all but 2.7% or so of the library.

SMILES	ANO1 block	ANO1 activ	PREPL inhibitor	PP5 inh	FID counter	PP1 counter	PP1 confirm	PP5 inh counter
Cc1cc(NS(=O)(=O)c2ccc(NC(=O)Cc3cccs3)cc2)no1	-	-	-	-	-	-	.	.
Cc1cc(C(F)(F)F)nn1CC(=O)NCc1ccco1	-	-	-	-	-	18	-	-
CC(C)(C)OC(=O)N[C@@H](CCCCNC(=O)OCc1ccccc1)c1nnc([C@H](CCCCNC(=O)OCc2ccccc2)NC(=O)OC(C)(C)C)o1	-	-	-	-	.	23	-	-
O=C(/C=C\c1ccc2c(c1)OCO2)CC1(O)C(=O)Nc2ccccc21 (stereo not drawn)	-	-	-	-	-	-	.	.
COc1ccc(C2CC(c3ccc(Br)cc3)=NN2C(=O)CSC2=NCCS2)cc1 (stereo not drawn)	-	-	-	-	-	20	-	-
COc1ccc(C)cc1NC(=S)NNC(=O)c1c(Br)cnn1C	-	-	-	-	-	-	.	.
CCN(CC)c1ccc(S(=O)(=O)N2CCOCC2)cc1NC(=O)CN1CCc2ccccc2C1	-	-	-	-	-	-	.	.
O=C1c2ccccc2CN1C(CO)Cc1ccccc1 (stereo not drawn)	-	.	-	-	-	-	.	.
COCCn1c(SCC(=O)NCc2ccccc2)nc2ccccc21	-	-	-	-	-	-	.	.
Cc1ccc(NC(=O)Cn2c(O)c(N=NC(N)=S)c3ccccc32)cc1	-	-	-	-	-	21	-	-
O=C(c1ccc(=O)[nH]c1)N(Cc1cccs1)C1(C(=O)NC2CCCC2)CCCCC1	-	-	-	-	-	19	-	-
O=[N+]([O-])c1cccc(N(CC(O)CN2CCCCC2)S(=O)(=O)c2ccccc2)c1 (stereo not drawn)	-	-	-	-	-	-	.	.
CCN(CC)CCOC(=O)c1ccc(N/C=C(/C#N)c2nc(-c3cccc(OC)c3)cs2)cc1	-	-	-	-	-	54	-	-
Cc1cc([N+](=O)[O-])ccc1P(=O)(O)c1ccc([N+](=O)[O-])cc1C	.	-	.	.	.	.	.	.
Cc1ccc(C(C)NC(=O)C2CCCC2)cc1C (stereo not drawn)	-	-	-	-	-	-	.	.
Cc1ccnc(NC(c2cccnc2)c2ccc3cccnc3c2O)c1 (stereo not drawn)	-	-	-	-	-	-	.	.
Cc1ccc(NC(=O)C(OC(=O)c2ccc(C=O)cc2)c2ccccc2)cc1Cl (stereo not drawn)	-	-	-	-	-	22	-	-
Cc1ccc(C(=O)N/C(=C\c2ccc(-c3cc(Cl)ccc3Cl)o2)C(=O)NCc2cccnc2)cc1	-	-	-	-	-	18	16	-
COc1cccc(NC(=O)COC(=O)c2c(NC(C)=O)sc(C)c2C)c1	.	-	-	-	.	18	21	-
Cc1ccc2c(c1)N(S(=O)(=O)c1ccc(CN3C(=O)c4cccnc4C3=O)s1)CCO2	-	-	-	-	-	-	.	.
CCOC(=O)c1sc(-n2[nH]c(C)cc2=O)nc1C	-	-	-	-	-	19	-	-
O=C1CC(C(=O)Nc2ccc(Cl)c(Cl)c2)S/C(=N\N=C\c2ccco2)N1 (stereo not drawn)	-	-	-	-	-	22	-	-
CCc1ccc2nc(NC(=O)Cn3cnc4ccccc4c3=O)sc2c1	-	-	-	-	-	26	29	-
O=[N+]([O-])c1cc(/C=N/n2c(-c3ccncc3)n[nH]c2=S)ccc1Cl	-	-	-	-	-	25	-	-
C[C@H](NC(=O)c1nc[nH]c1C(=O)N[C@@H](CCCCN)C(=O)OC(C)(C)C)C(=O)OCc1ccccc1	.	-	-	.	.	.	.	.
O=C(CSc1nc2ccccc2c(=O)n1-c1ccccc1)N/N=C/C=C/c1ccccc1[N+](=O)[O-]	-	-	-	-	-	-	.	.
COc1ccc(/C=C2\N=C(c3c(-c4ccccc4)noc3C)OC2=O)cc1OC	-	-	-	-	-	19	-	-
CCCCCCCCCCCCCCCC[n+]1ccc(/C=N/O)cc1	-	-	-	-	-	54	32	15
CN(C)c1ccc(NC(=O)C(=O)C2C(=O)Nc3ccccc32)cc1 (stereo not drawn)	-	-	-	-	-	21	-	-

Bioassay records (PubChem)
